Assay outcomes from PubChem BioAssay.
Hits are enriched below; roughly 9.2% of the tested compounds scored in any of these assays.
USP10 inh: inhibitors of human USP10 deubiquitinase | purified USP10, Ub-rhodamine fluorescence, 60 min | inhibition, % at 20 µM | hit rate 1.1% among 47,000 | AID 1645856, 2021
USP7 inh: inhibitors of human USP7 deubiquitinase; Ubiquitin carboxyl-terminal hydrolase 7 (Homo sapiens), Q93009; purified USP7, Ub-rhodamine cleavage fluorescence; inhibition, % at 20 µM; hit rate 0.3% among 47,000; AID 1645854, 2021
OTUD3 block: inhibitors of human OTUD3 deubiquitinase | OTU domain-containing protein 3 (Homo sapiens), Q5T2D3 | purified OTUD3, Ub-rhodamine fluorescence, 2 h | inhibition, % at 25 µM | hit rate 0.7% among 47,000 | AID 1645858, 2021
USP17 inh: inhibitors of human USP17 deubiquitinase. Ubiquitin carboxyl-terminal hydrolase 17-like protein 5 (Homo sapiens), A8MUK1. purified USP17, Ub-rhodamine cleavage fluorescence, 3 h. inhibition, % at 50 µM. hit rate 6.5% among 47,000
Target sequence (A8MUK1 whole entry, looked up): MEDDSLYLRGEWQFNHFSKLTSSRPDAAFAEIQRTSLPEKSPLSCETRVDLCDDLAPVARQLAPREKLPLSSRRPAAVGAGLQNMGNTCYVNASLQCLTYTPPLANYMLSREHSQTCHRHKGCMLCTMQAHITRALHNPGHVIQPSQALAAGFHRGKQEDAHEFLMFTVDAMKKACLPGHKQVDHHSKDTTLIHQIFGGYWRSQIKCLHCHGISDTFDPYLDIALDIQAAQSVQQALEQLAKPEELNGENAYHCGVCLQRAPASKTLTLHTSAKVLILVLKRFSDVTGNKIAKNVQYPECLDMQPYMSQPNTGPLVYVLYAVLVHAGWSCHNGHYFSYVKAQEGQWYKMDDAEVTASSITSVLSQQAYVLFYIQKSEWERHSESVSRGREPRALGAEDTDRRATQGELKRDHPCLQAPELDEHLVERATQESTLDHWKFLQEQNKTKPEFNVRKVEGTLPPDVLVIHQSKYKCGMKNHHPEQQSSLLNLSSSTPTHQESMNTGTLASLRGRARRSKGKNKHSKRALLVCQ
UCHL1 block: inhibitors of human UCHL1 deubiquitinase. AID 1645859, 2021. purified UCHL1, Ub-rhodamine cleavage fluorescence. hit rate 0.2% among 47,000. inhibition, % at 20 µM
USP8 block: inhibitors of human USP8 deubiquitinase | Ubiquitin carboxyl-terminal hydrolase 8 (Homo sapiens), P40818 | purified USP8, Ub-rhodamine cleavage fluorescence, 30 min | hit rate 4.2% among 47,000 | inhibition, % at 20 µM
Active calls of the source: *. No stated cut-off is given here; in the data, active means inhibition above about 30%; inactive means the rest.

How did CC(=O)N1CCN(c2oc(-c3ccc(COc4ccc(C)cc4)o3)nc2C#N)CC1 do in these assays?
USP10 inh: -1.9; USP7 inh: -15.8; OTUD3 block: 8.7; USP17 inh: 7.9; UCHL1 block: 7.8; USP8 block: 10.9

Results for COc1ccc(CCNC(=O)Cn2c(=O)n(CCCCC(=O)NCc3ccc4c(c3)OCO4)c(=O)c3ccccc32)cc1OC ?
USP10 inh: 19.1; USP7 inh: 9.0; OTUD3 block: 0.2; USP17 inh: 27.8; UCHL1 block: 4.0; USP8 block: -3.4

How did Cc1c(OCc2ccccc2F)ccc2c1OC(C)(C)CC2=O do in these assays?
USP10 inh: 11.9; USP7 inh: -27.2; OTUD3 block: 6.0; USP17 inh: 30.7*; UCHL1 block: 5.6; USP8 block: 18.6

Results for COc1cccc2c1C(=O)c1ccc3c(c1C2=O)C(=O)CC(C)(O)C3 (configuration not stated) ?
USP10 inh: -0.3; USP7 inh: 2.3; OTUD3 block: -0.9; USP17 inh: 62.2*; UCHL1 block: 9.0; USP8 block: 26.8

What do the screens show for `SC(COCc1ccccc1)CN1CCN(c2ccccc2)CC1` (configuration not stated)?
USP10 inh: 3.1; USP7 inh: 7.3; OTUD3 block: 33.2*; USP17 inh: 22.7; UCHL1 block: 1.9; USP8 block: -46.2

Results for Cc1ccc(-c2ncc(C#N)c(=O)n2CC(=O)NC2CCCCC2)cc1 ?
USP10 inh: -1.0; USP7 inh: 0.4; OTUD3 block: -9.1; USP17 inh: 0.0; UCHL1 block: -6.0; USP8 block: 0.1

Results for Cc1n[nH]c(C)c1CC(=O)NCCc1ccc(Cl)cc1 ?
USP10 inh: 4.3; USP7 inh: 3.4; OTUD3 block: 8.1; USP17 inh: 0.3; UCHL1 block: 3.3; USP8 block: 3.3

Results for CC(NC(=O)c1ccccc1)c1nc2ccccc2n1CC(=O)Nc1ccc(OC(F)(F)F)cc1 (configuration not stated) ?
USP10 inh: 14.3; USP7 inh: 9.2; OTUD3 block: 4.6; USP17 inh: 11.7; UCHL1 block: 4.3; USP8 block: 33.4*

What do the screens show for `CCCn1c(=O)c2nscc2n(CC(=O)NCc2ccc(C)cc2)c1=O`?
USP10 inh: 2.0; USP7 inh: -1.4; OTUD3 block: 4.3; USP17 inh: 43.4*; UCHL1 block: -3.0; USP8 block: 8.3

What do the screens show for `CC(=O)c1cccc(NC(=O)Cn2cc(-c3ccccc3)c3ncn(C4CC4)c(=O)c32)c1`?
USP10 inh: -3.0; USP7 inh: -6.0; OTUD3 block: -39.2; USP17 inh: -43.8; UCHL1 block: -18.8; USP8 block: -20.7

What do the screens show for `CCOC(=O)COc1nc(-c2cccs2)cc(C(F)(F)F)c1C#N`?
USP10 inh: 5.4; USP7 inh: -0.4; OTUD3 block: 12.5; USP17 inh: 21.5; UCHL1 block: 2.2; USP8 block: 2.7

How did Cc1ccc(-n2ncc3c(NCc4ccc(F)cc4)ncnc32)cc1 do in these assays?
USP10 inh: 1.6; USP7 inh: -6.4; OTUD3 block: -5.2; USP17 inh: 0.6; UCHL1 block: -6.4; USP8 block: 1.6

Results for COC(=O)C(NC(=O)CCc1nnc2ccc(N3CCN(c4cccc(OC)c4)CC3)nn12)C(C)C (configuration not stated) ?
USP10 inh: -1.7; USP7 inh: 0.5; OTUD3 block: 4.3; USP17 inh: 7.5; UCHL1 block: 0.2; USP8 block: 34.0*

What do the screens show for `Cc1cccc(NC(=O)Cn2c(=O)n(-c3ccccc3)c3ncccc32)c1`?
USP10 inh: -0.7; USP7 inh: -2.1; OTUD3 block: -10.6; USP17 inh: -17.3; UCHL1 block: -1.3; USP8 block: -1.2

How did CCCn1c(SCC(=O)Nc2cc(S(=O)(=O)N(CC)c3ccccc3)ccc2Cl)nc2ccccc2c1=O do in these assays?
USP10 inh: 2.6; USP7 inh: 6.0; OTUD3 block: 7.8; USP17 inh: 9.1; UCHL1 block: 5.3; USP8 block: 10.7

How did CC(=O)Nc1nsc(N2CCC(C(=O)NCc3ccc(Cl)cc3)CC2)n1 do in these assays?
USP10 inh: 0.0; USP7 inh: 0.7; OTUD3 block: 5.0; USP17 inh: 4.4; UCHL1 block: 0.9; USP8 block: -7.2

How did CSc1nc2ncn(CC(=O)Nc3ccc(Br)cc3)c(=O)c2s1 do in these assays?
USP10 inh: 6.3; USP7 inh: 15.9; OTUD3 block: -2.3; USP17 inh: -5.0; UCHL1 block: -3.2; USP8 block: 82.1*

How did COC(=O)c1ccc(N2CCN(C(C)=O)CC2)c(NC(=O)COc2ccc([N+](=O)[O-])cc2)c1 do in these assays?
USP10 inh: 42.6*; USP7 inh: 11.9; OTUD3 block: 1.7; USP17 inh: 4.4; UCHL1 block: 4.8; USP8 block: 79.7*

Results for Cc1ccc(CNC(=O)c2cc3c(=O)n(C)ccc3n2C)cc1 ?
USP10 inh: -2.2; USP7 inh: 2.7; OTUD3 block: 1.5; USP17 inh: 4.6; UCHL1 block: 2.0; USP8 block: 6.6

What do the screens show for `COc1ccc(S(=O)(=O)N2CCCC(C(=O)N3CCCC3)C2)cc1OC` (configuration not stated)?
USP10 inh: -0.7; USP7 inh: 1.5; OTUD3 block: -3.0; USP17 inh: -8.2; UCHL1 block: -3.3; USP8 block: 0.0

How did O=C(Nc1cccnc1)C1Cn2ccnc2C2(CCN(Cc3cccc(Cl)c3)CC2)O1 (configuration not stated) do in these assays?
USP10 inh: -9.4; USP7 inh: -14.0; OTUD3 block: -35.0; USP17 inh: -53.7; UCHL1 block: -15.5; USP8 block: -58.2

What do the screens show for `CCOC(=O)c1cc2c(ccn2-c2ccc(F)cc2)n1CC(=O)N1CCN(C(=O)c2ccco2)CC1`?
USP10 inh: 3.8; USP7 inh: 3.8; OTUD3 block: 9.4; USP17 inh: 36.5*; UCHL1 block: 1.9; USP8 block: 16.1

What do the screens show for `O=C(CSc1c[nH]c2ccccc12)Nc1ccc2c(c1)OCO2`?
USP10 inh: 1.6; USP7 inh: -4.1; OTUD3 block: -7.5; USP17 inh: -15.1; UCHL1 block: 1.7; USP8 block: 5.6

How did CC(C)Sc1nc(SCC(=O)N2CCOCC2)c2c3c(sc2n1)COC(C)(C)C3 do in these assays?
USP10 inh: 0.0; USP7 inh: -11.6; OTUD3 block: 0.8; USP17 inh: -11.6; UCHL1 block: -1.5; USP8 block: 1.6

How did O=c1c(O)c(-c2ccc(O)c(O)c2)oc2cc(O)cc(O)c12 do in these assays?
USP10 inh: 16.6; USP7 inh: -7.9; OTUD3 block: 95.2*; USP17 inh: 97.3*; UCHL1 block: 34.2*; USP8 block: 17.9

How did Cn1cc2c(n1)c(=O)n(Cc1ccc(F)cc1)c(=O)n2CC(=O)Nc1ccccc1F do in these assays?
USP10 inh: 0.6; USP7 inh: -0.2; OTUD3 block: -8.2; USP17 inh: 42.4*; UCHL1 block: 0.4; USP8 block: 3.1
